Read-out in experiment [1]: TIMP metallopeptidase inhibitor 1 (TIMP1), TIMP1 (gene 7076)
The experiment is described as follows: BSK_hDFCGF_TIMP1: BioMAP Diversity Plus: hDFCGF Assay for TIMP metallopeptidase inhibitor 1 (TIMP1) Biomarker Activity (AID 2283062). As to conditions: primary human foreskin fibroblasts; actives raise or lower the signal. The method in brief:
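Bidirectional curve fitting against DMSO baseline yielded this endpoint, based on ELISA detection of TIMP-1 in primary human foreskin fibroblasts exposed to compound for 24 h.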

Read-out in experiment [2]: Monokine induced gamma interferon (MIG), CXCL9 (gene 4283)
Briefly: BSK_hDFCGF_MIG: BioMAP Diversity Plus: hDFCGF Assay for Monokine induced gamma interferon (MIG) Biomarker Activity (AID 2283063). The note with it: primary human foreskin fibroblasts; actives raise or lower the signal. The method in brief:
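Endpoint derived by bidirectional fitting relative to DMSO; MIG quantified via ELISA in primary human foreskin fibroblasts harvested 24 h after dosing.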

Read-out in experiment [3]: Matrix Metallopeptidase 1 (MMP1), MMP1 (gene 4312)
Briefly: BSK_hDFCGF_MMP1: BioMAP Diversity Plus: hDFCGF Assay for Matrix Metallopeptidase 1 (MMP1) Biomarker Activity (AID 2283064). As to conditions: primary human foreskin fibroblasts; actives raise or lower the signal. In outline:
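MMP1 levels quantified by ELISA 24 h after dosing human dermal fibroblast cultures, with parallel SRB total-protein staining for overt cytotoxicity. Data fitted in both directions against DMSO baseline.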

Read-out in experiment [4]: Vascular cell adhesion molecule 1 (VCAM1), VCAM1 (gene 7412)
Briefly: BSK_hDFCGF_VCAM1: BioMAP Diversity Plus: hDFCGF Assay for Vascular cell adhesion molecule 1 (VCAM1) Biomarker Activity (AID 2283065).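 As to AC50: VCAM-1 protein level quantified by ELISA after 24 h chemical exposure.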 The note with it: primary human foreskin fibroblasts; actives raise or lower the signal. In outline: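 Measured after 24 h chemical treatment of primary human skin fibroblasts, VCAM-1 was detected by ELISA and concentration-response analysed in both directions versus DMSO vehicle.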

Read-out in experiment [5]: Plasminogen activator inhibitor-1 (PAI1), SERPINE1 (gene 5054)
The experiment is described as follows: BSK_hDFCGF_PAI1: BioMAP Diversity Plus: hDFCGF Assay for Plasminogen activator inhibitor-1 (PAI1) Biomarker Activity (AID 2283066). As to conditions: primary human foreskin fibroblasts; actives raise or lower the signal. In outline:
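Human skin fibroblast cultures receive chemical for 24 h before PAI-1 is measured by ELISA; signal changes are fitted bidirectionally against DMSO-treated wells.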

Read-out in experiment [6]: Intercellular Adhesion Molecule 1 (ICAM1), ICAM1 (gene 3383)
Briefly: BSK_KF3CT_ICAM1: BioMAP Diversity Plus: KF3CT Assay for Intercellular Adhesion Molecule 1 (ICAM1) Biomarker Activity (AID 2283067). As to conditions: primary human keratinocytes with fibroblasts; actives raise or lower the signal. In outline: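 Bidirectional curve fitting against a DMSO baseline was applied to ICAM-1 ELISA signal from primary human skin co-cultures harvested 24 h after treatment, with SRB staining of parallel wells for overt cytotoxicity.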

Read-out in experiment [7]: Interferon-gamma inducible Protein 10 (IP10), CXCL10 (gene 3627)
The experiment is described as follows: BSK_KF3CT_IP10: BioMAP Diversity Plus: KF3CT Assay for Interferon-gamma inducible Protein 10 (IP10) Biomarker Activity (AID 2283068). The note with it: primary human keratinocytes with fibroblasts; actives raise or lower the signal. In outline: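 Signal is secreted/surface IP-10 by ELISA in a human primary skin co-culture of keratinocytes and foreskin fibroblasts, taken 24 h post-dosing; DMSO served as negative control.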

A short description of experiment [8]: BSK_KF3CT_SRB: Viability Assessment in the BioMAP Diversity Plus: KF3CT Assay (AID 2283069).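 Also: total protein by sulforhodamine B staining as a cytotoxicity measure; read 24 h after compound addition.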 As to conditions: primary human keratinocytes with fibroblasts. The method in brief:
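Cytotoxicity was gauged by SRB staining (0.1% SRB, 10% TCA fixation, 560 nm) of parallel cultures at 24 h. The cells were primary human skin keratinocytes co-cultured with fibroblasts, and activity was fitted in both directions against DMSO.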

Read-out in experiment [9]: Interleukin-1 alpha (IL1a), IL1A (gene 3552)
Briefly: BSK_KF3CT_IL1a: BioMAP Diversity Plus: KF3CT Assay for Interleukin-1 alpha (IL1a) Biomarker Activity (AID 2283070). As to conditions: primary human keratinocytes with fibroblasts; actives raise or lower the signal. In outline: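 IL-1a was detected by ELISA 24 h after chemical treatment of a co-culture of human skin keratinocytes and foreskin fibroblasts. Gain or loss of signal was fitted against the DMSO baseline.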

Read-out in experiment [10]: TIMP metallopeptidase inhibitor 2 (TIMP2), TIMP2 (gene 7077)
Briefly: BSK_KF3CT_TIMP2: BioMAP Diversity Plus: KF3CT Assay for TIMP metallopeptidase inhibitor 2 (TIMP2) Biomarker Activity (AID 2283071). The note with it: primary human keratinocytes with fibroblasts; actives raise or lower the signal. The method in brief:
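Measurements come from ELISA detection of TIMP-2 at 24 hours in a dosed human keratinocyte and foreskin fibroblast co-culture. DMSO serves as negative control and baseline.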

Read-out in experiment [11]: Transforming growth factor beta 1 (TGFb1), TGFB1 (gene 7040)
Briefly: BSK_KF3CT_TGFb1: BioMAP Diversity Plus: KF3CT Assay for Transforming growth factor beta 1 (TGFb1) Biomarker Activity (AID 2283072). As to conditions: primary human keratinocytes with fibroblasts; actives raise or lower the signal. In outline: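 TGF-b1 ELISA on a 24 h dosed co-culture of human keratinocytes and foreskin fibroblasts; cytotoxicity tracked in parallel cultures by SRB staining.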

Read-out in experiment [12]: Matrix Metallopeptidase 9 (MMP9), MMP9 (gene 4318)
Briefly: BSK_KF3CT_MMP9: BioMAP Diversity Plus: KF3CT Assay for Matrix Metallopeptidase 9 (MMP9) Biomarker Activity (AID 2283074).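 As to AC50: MMP9 protein level quantified by ELISA in the co-culture.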 The note with it: primary human keratinocytes with fibroblasts; actives raise or lower the signal. In outline:
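MMP-9 quantified by ELISA after 24 h chemical treatment of primary human skin keratinocyte/fibroblast co-cultures; gain or loss fitted against DMSO, with parallel SRB staining (0.1% SRB, 560 nm) for overt cytotoxicity.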

Read-out in experiment [13]: urokinase plasminogen activator (uPA), PLAU (gene 5328)
Briefly: BSK_KF3CT_uPA: BioMAP Diversity Plus: KF3CT Assay for urokinase plasminogen activator (uPA) Biomarker Activity (AID 2283075). The note with it: primary human keratinocytes with fibroblasts; actives raise or lower the signal. In outline: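 ELISA read-out of uPA 24 h after dosing human skin keratinocytes co-cultured with foreskin fibroblasts. Signal change fitted both ways relative to DMSO; sulforhodamine B on parallel cultures marks overt cytotoxicity.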

Read-out in the next experiment: CD40, CD40 (gene 958)
Briefly: BSK_LPS_CD40: BioMAP Diversity Plus: LPS Assay for CD40 Biomarker Activity (AID 2283076). The note with it: primary human HUVEC with PBMC; actives raise or lower the signal. The method in brief:
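Using a multiplexed primary human co-culture (umbilical vein endothelium plus PBMC), CD40 was read by ELISA 24 h after dosing, with cytotoxicity tracked by sulforhodamine B staining of parallel cultures and activity fitted bidirectionally versus DMSO.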

Read-out in experiment [14]: E-selectin (Homo sapiens) (UniProt P16581)
Briefly: BSK_LPS_Eselectin: BioMAP Diversity Plus: LPS Assay for Eselectin Biomarker Activity (AID 2283077). The note with it: primary human HUVEC with PBMC; actives raise or lower the signal. In outline:
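Dose chemical onto LPS-driven HUVEC/PBMC co-culture; after 24 h, run ELISA for E-selectin; fit up- and down-going responses relative to DMSO control.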

Read-out in experiment [15]: Interleukin-8 (IL8), CXCL8 (gene 3576)
Briefly: BSK_LPS_IL8: BioMAP Diversity Plus: LPS Assay for Interleukin-8 (IL8) Biomarker Activity (AID 2283078). The note with it: primary human HUVEC with PBMC; actives raise or lower the signal. The method in brief: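 In this LPS system, chemical-treated human umbilical vein endothelium/PBMC co-cultures were harvested at 24 h for IL-8 ELISA.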

Experiment [16] is described as follows: BSK_LPS_SRB: Viability Assessment in the BioMAP Diversity Plus: LPS Assay (AID 2283079).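 Also: total protein by sulforhodamine B absorbance as a cytotoxicity measure; measured one day after compound addition; fitted in both directions against DMSO so loss or gain of signal counts.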 As to conditions: primary human HUVEC with PBMC. The method in brief:
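Cytotoxicity endpoint in human endothelial–PBMC co-culture: 24 h exposure, then SRB (0.1%) staining, 560 nm read.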

Read-out in experiment [17]: Interleukin-1 alpha (IL1a), IL1A (gene 3552)
The experiment is described as follows: BSK_LPS_IL1a: BioMAP Diversity Plus: LPS Assay for Interleukin-1 alpha (IL1a) Biomarker Activity (AID 2283080). As to conditions: primary human HUVEC with PBMC; actives raise or lower the signal. The method in brief:
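Primary human HUVEC and PBMC co-culture stimulated with LPS is dosed and harvested at 24 h. Both increases and decreases in ELISA-measured IL-1a are scored relative to DMSO.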

Read-out in experiment [18]: Monocyte Chemoattractant Protein-1 (MCP1), CCL2 (gene 6347)
The experiment is described as follows: BSK_LPS_MCP1: BioMAP Diversity Plus: LPS Assay for Monocyte Chemoattractant Protein-1 (MCP1) Biomarker Activity (AID 2283081).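 As to AC50: secreted MCP-1 protein quantified by ELISA in culture supernatant.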 The note with it: primary human HUVEC with PBMC; actives raise or lower the signal. In outline:
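Values derive from bidirectional fitting against DMSO of ELISA-measured MCP-1 in a human primary endothelial and mononuclear cell co-culture, 24 h after chemical addition under LPS activation.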

Read-out in experiment [19]: C-C motif chemokine 2 (Homo sapiens) (UniProt P13500)
Briefly: BSK_KF3CT_MCP1: BioMAP Diversity Plus: KF3CT Assay for Monocyte Chemoattractant Protein 1 (MCP1/CCL2) Biomarker Activity (AID 2283073). The note with it: primary human keratinocytes with fibroblasts; actives raise or lower the signal. The method in brief: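 Biomarker MCP-1 is measured by ELISA in primary human keratinocytes co-cultured with foreskin fibroblasts, 24 h after chemical treatment; DMSO serves as the negative control and activity baseline.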

Active and inactive are the calls of the source. The calls were made as follows: active = hit-call score of the fitted dose curve at least 0.9, where 1 is the maximum; inactive = score below 0.9.

Sequence of E-selectin (Homo sapiens) (P16581 whole entry, looked up): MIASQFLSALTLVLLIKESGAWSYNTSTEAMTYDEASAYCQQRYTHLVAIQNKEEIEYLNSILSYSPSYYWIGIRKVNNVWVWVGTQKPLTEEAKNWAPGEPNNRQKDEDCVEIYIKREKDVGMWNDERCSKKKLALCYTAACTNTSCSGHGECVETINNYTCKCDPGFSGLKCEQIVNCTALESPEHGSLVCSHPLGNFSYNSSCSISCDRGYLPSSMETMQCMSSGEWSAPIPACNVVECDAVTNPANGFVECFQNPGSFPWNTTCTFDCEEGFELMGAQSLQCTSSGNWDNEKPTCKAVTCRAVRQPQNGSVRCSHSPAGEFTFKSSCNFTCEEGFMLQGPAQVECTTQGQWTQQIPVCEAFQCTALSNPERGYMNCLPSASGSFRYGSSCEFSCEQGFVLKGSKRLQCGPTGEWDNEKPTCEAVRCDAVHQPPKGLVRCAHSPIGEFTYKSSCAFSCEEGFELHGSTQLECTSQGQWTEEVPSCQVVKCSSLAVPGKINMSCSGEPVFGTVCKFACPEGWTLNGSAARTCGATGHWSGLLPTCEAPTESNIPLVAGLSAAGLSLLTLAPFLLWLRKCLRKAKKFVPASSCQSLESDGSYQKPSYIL

For `CC(C)CCO`, the outcome in experiment [1], in experiment [2], in [3], in [4], in experiment [5] and in [6] was inactive. Also, the result in [7], in experiment [8], in experiment [9], in [10], in experiment [11] and in experiment [12] was inactive. Further, the outcome in [13] was “inactive”; with CD40, CD40 (gene 958), “inactive”; in experiment [14], “inactive”; in experiment [15], “inactive”; in experiment [16] it was “inactive”; in experiment [17] it was “inactive”. Further, the result in experiment [18] was inactive.
As for `COCCOc1cc2cc(C(=O)NC3CCN(C(C)C)CC3)n(CC(=O)Nc3ccc(Cl)cn3)c2cn1`, the result in experiment [1], in experiment [2], in [3], in [4], in experiment [5] and in experiment [6] was inactive. In addition, the outcome in experiment [7], in experiment [8], in experiment [9], in experiment [10], in [11] and in experiment [19] was inactive. For the same molecule, the outcome is “inactive” in experiment [12]; “inactive” with CD40, CD40 (gene 958); “inactive” in experiment [14]; “inactive” in experiment [15]; “inactive” in experiment [16]; “inactive” in experiment [17]. The outcome in [18] was inactive.
As for `C[C@](N)(Cc1ccc(O)c(O)c1)C(=O)O`, the outcome in [1], in experiment [3], in [5], in experiment [6], in [7] and in experiment [8] was inactive. Further, the outcome is “inactive” in experiment [9]; “inactive” in [11]; “inactive” in [19]; “inactive” in experiment [12]; “inactive” with CD40, CD40 (gene 958); “inactive” in [14]. Besides, the result in experiment [15], in experiment [16], in experiment [17] and in experiment [18] was inactive. The AC50 in experiment [2] and in experiment [4] was 20 µM (active) in each case.
`CCCCCCc1ccc(O)cc1O`: the half-maximal activity concentration (AC50) in [1] is 33.2 µM (active); in experiment [2], 33.6 µM (active); in experiment [3], 37.9 µM (active); in experiment [4], 28.1 µM (active); in [5], 30.7 µM (active); in experiment [6], 31.3 µM (active). The half-maximal activity concentration (AC50) in experiment [9] is 30.3 µM (active); in experiment [10] it was 32.7 µM (active); in experiment [11] it was 29.7 µM (active); in [19], 26.2 µM (active); in experiment [12], 34.1 µM (active); in the experiment with CD40, CD40 (gene 958) it was 27.6 µM (active). For the same molecule, the AC50 was 31.8 µM (active) in experiment [14]; 29.6 µM (active) in experiment [15]; 28.5 µM (active) in [16]; 26.6 µM (active) in experiment [17]; 30.2 µM (active) in experiment [18].
Take `On1ccccc1=S`: the AC50 was 1.4 µM (active) in [1]; 0.204 µM (active) in experiment [2]; 1.35 µM (active) in [3]; 0.479 µM (active) in experiment [4]; 1.7 µM (active) in experiment [5]; 10.4 µM (active) in experiment [6]. In addition, the AC50 in experiment [7] is 10.3 µM (active); in [8] it was 6.33 µM (active); in [9] it was 10.2 µM (active); in experiment [10], 11.6 µM (active); in [11], 9.8 µM (active); in experiment [12] it was 8.53 µM (active). Also, the AC50 is 11 µM (active) in experiment [13]; 19.8 µM (active) in the experiment with CD40, CD40 (gene 958); 31.2 µM (active) in experiment [14]; 26.2 µM (active) in [16]; 19.8 µM (active) in experiment [17]. Besides, the result in experiment [15] and in experiment [18] was inactive.
